# Measurements taken from PubChem BioAssay AID1671190 (National Center for Advancing Translational Sciences (NCATS), 2021).
# In all, about 580,000 compounds went through this assay and about 6,100 (1.1%) were called active. A call without a number means that no potency is given here. Not shown: some 15% with an inconclusive outcome. Calls follow the shape of the dose curve; as a rule, active = well fitted inhibition curve with a large enough effect; inconclusive = small, poorly fitted or top-dose-only effect, or another doubt; inactive = no such curve, though single readings can be large or run the other way. Many of the other results were omitted from the sample, so actives are more common in it than they were.
# Molecular target: Polyunsaturated fatty acid lipoxygenase ALOX12 (Homo sapiens) (UniProt P18054)
# Experiment: Primary qHTS assay for inhibitors of human arachidonate 12S-lipoxygenase (ALOX12): Round 2
# Details: purified 12hLO, xylenol orange hydroperoxide absorbance; series mostly up to 108 µM
# How it was run: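 Hydroperoxide product was detected by ferrous iron/xylenol orange as the 573 to 405 nm absorbance ratio. Arachidonic acid at 40 uM (final) was turned over for 30 min at room temperature by 150 nM human 12hLO, pH 7.0 Hepes buffer, after 15 min compound preincubation.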
# Potency is read from the fitted curve at half-maximal effect.
# Polyunsaturated fatty acid lipoxygenase ALOX12 (Homo sapiens), sequence (P18054 whole entry, looked up): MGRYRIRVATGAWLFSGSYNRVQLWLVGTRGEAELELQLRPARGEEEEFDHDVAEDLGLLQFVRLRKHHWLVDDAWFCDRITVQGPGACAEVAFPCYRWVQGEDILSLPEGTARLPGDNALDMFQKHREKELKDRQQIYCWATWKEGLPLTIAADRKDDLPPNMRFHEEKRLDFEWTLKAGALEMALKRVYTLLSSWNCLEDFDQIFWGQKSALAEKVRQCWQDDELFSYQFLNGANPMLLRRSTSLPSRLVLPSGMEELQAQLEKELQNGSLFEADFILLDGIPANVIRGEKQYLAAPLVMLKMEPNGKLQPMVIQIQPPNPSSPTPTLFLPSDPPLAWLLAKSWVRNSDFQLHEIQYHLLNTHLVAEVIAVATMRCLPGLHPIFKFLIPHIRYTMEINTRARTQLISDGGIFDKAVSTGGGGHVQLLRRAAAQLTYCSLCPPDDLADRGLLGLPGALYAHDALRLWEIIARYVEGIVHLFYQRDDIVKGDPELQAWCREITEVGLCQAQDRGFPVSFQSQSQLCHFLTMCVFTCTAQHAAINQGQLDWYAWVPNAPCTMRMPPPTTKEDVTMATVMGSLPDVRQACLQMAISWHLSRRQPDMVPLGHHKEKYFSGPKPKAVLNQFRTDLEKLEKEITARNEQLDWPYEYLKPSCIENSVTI
row,SMILES,Potency
1,O=C(Nc1ccnc(Cl)c1)C1CC2CCC1C2 (stereo not drawn),inactive
2,Cc1[nH]c2ccccc2c1C(=O)CSc1nnc(CC(C)c2ccccc2)o1 (stereo not drawn),inactive
3,Cc1ccc(C(=O)N2CCC(c3n[nH]c(=O)n3-c3ccccc3)CC2)cc1F,28.2 µM (active)
4,CN1CCC(CNC(=O)CCc2c[nH]c3ccccc23)CC1,inactive
5,CCNC(=S)NC1CC(C)(C)NC(C)(C)C1,inactive
6,CCOc1ccc(-c2nc(CN3CCN(C(=O)Nc4ccccc4OC)CC3)c(C)o2)cc1,inactive
7,Cc1onc(-c2ccccc2)c1C(=O)NNC(=S)NC(=O)c1ccc(F)cc1,39.8 µM (active)
8,COc1ccc(Cl)cc1NC(=O)/C(C#N)=C/c1coc2ccc(Cl)cc2c1=O,inactive
9,Cc1ccc(S(=O)(=O)N2CCCC(C(=O)O)C2)cc1F (stereo not drawn),inactive
10,CC(=O)c1c(SCC(=O)Nc2ccc(F)cc2)nc(=O)[nH]c1C,inactive
11,CCOC(=O)c1cn[nH]c1S(=O)(=O)N1CCCC(C)C1 (stereo not drawn),11.2 µM (active)
12,CC(=O)C1=C(O)C(=O)N(c2cccnc2)C1c1ccc([N+](=O)[O-])cc1 (stereo not drawn),inactive
13,CSc1ccc(/C=N/Nc2c(Cl)cc(Cl)cc2Cl)cc1,4.47 µM (active)
14,COc1ccc(NC(C)=O)cc1NC(=O)CCn1cnc2c1c(=O)n(C)c(=O)n2C,inactive
15,Cc1ccccc1-c1cc(C(=O)NCCN2CCNC2=O)c2c(c1)N(C)CCO2,inactive
16,c1ccc([C@@H]2CNC[C@H]2COCC2CC2)nc1,inactive
17,COc1ccccc1NC(=O)C(=O)NCc1ccccc1,inactive
18,O=C(Nc1ccccc1NS(=O)(=O)c1cccs1)c1ccc([N+](=O)[O-])cc1,inactive
19,COC(=O)Nc1ncc(CN2CCCCC2)s1,inactive
20,CC(=O)c1ccc(NC(=O)[C@@]2(CC(=O)O)CC(c3ccc(Br)cc3)=NO2)cc1,44.7 µM (active)
21,CCn1nc(C)cc1-c1nn2c(-c3cccc(Cl)c3Cl)nnc2s1,inactive
22,CCOC(=O)C[C@H]1c2ccc(C(F)(F)F)cc2S(=O)(=O)N1c1ccccc1,inactive
23,O=C(c1ccc2c(c1)OCO2)N1CCC2(CC1)NC(=O)N(c1ccccc1)N2,5.01 µM (active)
24,Cc1nn(-c2ccc(F)cc2)c(Oc2ccccc2F)c1CCC(=O)NCC1CCCO1 (stereo not drawn),inactive
25,Cc1c(C(=O)N2CCOC(C)C2)cnn1-c1ccc(F)cc1 (stereo not drawn),inactive
26,O=S1(=O)CC/C(=N\Nc2ccc(F)cc2)c2ccsc21,31.6 µM (active)

row,SMILES,Potency
1,CCN(CC)S(=O)(=O)c1ccc(NC(=O)CC2c3ccccc3C=CN2C(C)=O)cc1 (stereo not drawn),inactive
2,CN(C)C(=O)c1ccc(OCc2coc(-c3ccccc3)n2)cc1,inactive
3,CC(=O)c1c(N2CCN(c3ccc(F)cc3)CC2)nc(=S)n(-c2ccccc2)c1C,44.7 µM (active)
4,COC(=O)CN1C(=O)C(O)=C(C(C)=O)C1c1ccc([N+](=O)[O-])cc1 (stereo not drawn),inactive
5,COc1ccc(-c2nc3ccccc3n2CCC(C)C)cc1OC,inactive
6,O=C(CSc1ncccn1)N1CCCC1,inactive
7,CCOc1cc2[nH]c(=S)n(Cc3ccc(C(=O)N4CCN(C)CC4)cc3)c(=O)c2cc1OCC,inactive
8,CC1CCN(CCCNC(=O)c2cc(=O)c3ccccc3o2)CC1,inactive
9,C=CCNC(=O)COc1coc(CN2CCN(Cc3ccccc3)CC2)cc1=O,inactive
10,COc1ccc(CCNC(=O)c2sc(NC(C)C)nc2C)cc1,inactive
11,Cc1ccc(C(C)NC(=O)CCc2nc(C(C)C)no2)o1 (stereo not drawn),inactive
12,CCOC(=O)CSc1nnc(NC(=O)C2CC(=O)N(c3ccc(F)cc3)C2)s1 (stereo not drawn),39.8 µM (active)
13,Cc1c(CCC(=O)NCc2ccc3c(c2)OCO3)c(=O)oc2cc(O)ccc12,inactive
14,COc1ccc2cc(C(=O)N3CCN(S(=O)(=O)c4ccccc4C(F)(F)F)CC3)c(C)nc2c1,inactive
15,O=C(CSc1nnc(-c2ccncc2)n1C1CCCCC1)Nc1ccccc1,inactive
16,CC(=O)N1CCC2(CCCN(Cc3ccccc3)C2)CC1,inactive
17,COc1ccc2cc(/C=C(/CC(=O)O)c3nc4ccccc4s3)ccc2c1,inactive
18,CCN(CC(=O)NC(=O)NCC(C)C)C1CC1,inactive
19,CC(C)(C)NC(=O)C(CCc1ccccc1)n1c(=O)c(-c2ccccc2)nc2ccccc21 (stereo not drawn),inactive
20,N#Cc1ccc(-c2nc(C(=O)NC3CCCCCC3)no2)cc1,inactive
21,CCC(=O)N1N=C(c2ccc(OC)cc2)CC1c1cn(-c2ccccc2)nc1-c1cccs1 (stereo not drawn),inactive
22,C/C(=N\NC(=O)c1cc2c(s1)CCC(C)C2)c1cccnc1 (stereo not drawn),5.01 µM (active)
23,Cc1nc2ccccc2c(C)c1CC(=O)N1CCC(C)CC1,inactive
24,COc1ccc(-c2noc(CNC(=O)COc3cccc(C)c3C)n2)cc1OC,inactive
25,CC(C)CNc1nc(-c2ccc3c(c2)CCCN3S(C)(=O)=O)cs1,14.1 µM (active)
26,Cc1cccc(C(=O)Nc2cccc(-c3nn4c(C)nnc4s3)c2)c1,inactive

row,SMILES,Potency
1,CNC(=O)CNC(=O)c1n[nH]c(=O)c2ccccc12,inactive
2,Cc1c(Cl)cccc1NC(=O)[C@@]1(CC(=O)O)CC(/C=C/c2ccccc2)=NO1,inactive
3,COC(=O)C1=C(C)N(Cc2ccc(F)cc2)C(=S)NC1c1cccc(Cl)c1 (stereo not drawn),39.8 µM (active)
4,Cc1nc2c(c(C)c1CCC(=O)NCCN1CCCC1)c(=O)n(C)c(=O)n2C,inactive
5,CN(C)c1ncnc2sc3c(c12)CCN(Cc1ccccc1)C3,inactive
6,CCC(C)Cn1c(O)cc2nn(-c3nc4ccccc4s3)c(=O)c-2c1C (stereo not drawn),31.6 µM (active)
7,Cc1ccc2nc(-c3ccco3)c(Cc3cccc(Cl)c3)n2c1,25.1 µM (active)
8,COc1ccc(C2Cn3cnc(-c4nc(-c5ccc(OC)cc5OC)no4)c3CO2)cc1 (stereo not drawn),inactive
9,O=S(=O)(NC1CC1)c1ccc2c3c(cccc13)CC2,inactive
10,CCOC(=O)C1=C(c2ccccc2)N=C2SCC(=O)N2C1c1ccc(O)c(OC)c1 (stereo not drawn),inactive
11,O=C(c1ccc(F)cc1)N1CCCC(c2nn(-c3cccc(Cl)c3)c(=O)[nH]2)C1 (stereo not drawn),inactive
12,CCC1(CC)Cc2ccccc2-c2nc(CCl)[nH]c(=O)c21,7.08 µM (active)
13,CCN(Cc1nc2ccccc2c(=O)[nH]1)C(=O)Cc1csc(-c2ccc(C)cc2C)n1,inactive
14,CN1Cc2ncnc(NCc3cccs3)c2CN(c2ccccc2)C1=O,inactive
15,Cc1cc(C)n(CCC(=O)NCC2CCN(c3cc(-c4ccc(F)cc4)[nH]n3)CC2)n1,inactive
16,C/C(=N\NC(=O)NC1CCCCC1)c1ccc(OC(F)F)cc1OC(F)F,inactive
17,CC(C)c1ccc(C2/C(=C(\O)c3ccc4c(c3)OCCO4)C(=O)C(=O)N2c2nccs2)cc1 (stereo not drawn),0.794 µM (active)
18,CSc1ccccc1N=Cc1ccc(Cl)c(Cl)c1,inactive
19,CC(Sc1cc(F)ccc1F)C(=O)Nc1ccnn1C(C)C (stereo not drawn),inactive
20,Cc1ccccc1N1CCCN(Cc2ccccc2OCCO)CC1,inactive
21,COc1ccc(CC(=O)N[C@@H](CCSC)c2nc3ccccc3[nH]2)cc1,inactive
22,O=C(Nc1ccc2nc(SCCOc3ccccc3)sc2c1)c1ccco1,inactive
23,CCCCCCSc1ccc([C@@H]2[C@H]3C(=O)N(CC)C(=O)[C@H]3[C@]3(C(=O)OC)CCCCN23)cc1,inactive
24,COc1ccccc1Oc1coc2cc(OCc3ccc(Cl)cc3)ccc2c1=O,inactive
25,Cc1cccc(-c2nc3cnccn3c2NCCC(=O)N2CCCCCC2)c1,inactive
26,COc1ccc2c(C)c(CC(=O)Nc3nnc(C)s3)c(=O)oc2c1OC,inactive

row,SMILES,Potency
1,CCc1sc(C(=O)NC(C)C)cc1C,inactive
2,O=C(CSc1nc(CN2CCOCC2)nc2ccccc12)N1CCN(Cc2ccccc2)CC1,inactive
3,CCCNC(=O)C1(C)CCCN(Cc2cccc(C(F)(F)F)c2)C1 (stereo not drawn),inactive
4,CO[C@@H]1COCC[C@H]1NC(=O)CCCc1nc(-c2ccccc2C)no1,inactive
5,CCN(CC)CCCNC(=O)c1ccc2c(=O)n(Cc3ccc4c(c3)OCO4)c(=S)[nH]c2c1,39.8 µM (active)
6,CCCCCCCCCC(=O)NN=C1CCCCCCCCCCC1,inactive
7,COc1ccc(C(=O)CSc2nnc(NC(=O)C3CC(=O)N(c4cccc(OC)c4)C3)s2)cc1 (stereo not drawn),inactive
8,CCOC(=O)c1cc(NCc2c(Cl)cccc2Cl)ccc1N1CCOCC1,inactive
9,CCCNC(=O)CC1COCCN1C(=O)CCc1c(C)nc(=O)[nH]c1C (stereo not drawn),inactive
10,Cc1ccc(CNCc2ccc3c(c2)OCO3)c(C)c1,44.7 µM (active)
11,CN1C(=O)c2ccc(NC(=O)C(F)(F)C(F)(F)C(F)(F)F)cc2C1=O,inactive
12,N#CC1(c2ccc(N)cc2)CCCC1,inactive
13,O=C(CC(NC(=O)c1ccccc1)c1ccccc1)NC12CC3CC(CC(C3)C1)C2 (stereo not drawn),inactive
14,Cc1ccc(NC(=O)CCc2nc(C(C)(C)C)no2)nc1,inactive
15,Cc1ccccc1OCCN(C)Cc1cc(=O)oc2cc(O)ccc12,inactive
16,COc1ccc(S(=O)(=O)N2CCN(Cc3ncc(-c4ccc(F)cc4)o3)CC2)cc1,inactive
17,CCc1ccc(-c2ccccc2)nc1-c1ccccc1,inactive
18,COc1ccc(CC/C(C)=N/O)cc1,inactive
19,Cc1ccccc1NC(=O)CSc1nnc(C)n1-n1cccc1,inactive
20,C=CCNC(=O)N1CC[C@H]2CC(=O)N(c3ccccc3)CC[C@H]2C1,inactive
21,CC(C)(C)OC(=O)C(C#N)c1cnccn1 (stereo not drawn),inactive
22,Cn1c(=O)c2c(nc(CN3CCc4ccccc4C3)n2CCCc2ccccc2)n(C)c1=O,inactive
23,Cc1ccc(C(=O)NC(c2ccc3c(c2)OCCCO3)C(C)C)cn1 (stereo not drawn),inactive
24,CN(C)C(=O)c1nc2ccc(Cl)cn2c1CNCc1cccc(OC(F)(F)F)c1,inactive
25,COc1ccc(Br)cc1/C=N/Nc1ccc(S(=O)(=O)Nc2ccccc2C(=O)O)cc1[N+](=O)[O-],14.1 µM (active)
